Measurements published in the supplement of paper PMC10681739.

molecular target: T1, ETS1 (UniProt P14921); test: TF binding intensity (PBM fluorescence), negative control probe (arbitrary fluorescence units); higher = stronger binding; details: not given
T1 sequence: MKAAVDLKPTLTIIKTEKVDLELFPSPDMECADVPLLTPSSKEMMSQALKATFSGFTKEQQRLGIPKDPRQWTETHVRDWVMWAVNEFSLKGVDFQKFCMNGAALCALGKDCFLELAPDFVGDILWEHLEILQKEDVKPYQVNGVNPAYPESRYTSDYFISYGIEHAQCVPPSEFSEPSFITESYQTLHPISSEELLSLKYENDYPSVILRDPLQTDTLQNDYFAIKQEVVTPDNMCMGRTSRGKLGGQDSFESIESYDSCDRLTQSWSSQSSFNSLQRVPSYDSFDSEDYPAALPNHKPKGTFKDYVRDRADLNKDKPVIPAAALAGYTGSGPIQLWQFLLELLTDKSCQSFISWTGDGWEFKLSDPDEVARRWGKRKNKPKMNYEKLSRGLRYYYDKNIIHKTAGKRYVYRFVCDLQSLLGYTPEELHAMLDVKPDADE
Protocol: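 gcPBM negative-control 36-bp genomic probes lacking TF binding sites. Each was incubated with recombinant human ETS1 or RUNX1 alone and detected by antibody fluorescence. Values are medians over replicate spots (4 spots for the ETS1-RUNX1 arrays, 3 for the ETS1-ETS1 array). The probes sit in constant array flanks that are not printed.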

First: GGGTCTTGCCATTGAGAGGCAGGTGATGTGCTGTTT (protein concentration 10 nM)
Second: CATGAAGAATATAGCATTGTTTTGTATATGTTTTAA (protein concentration 10 nM)
The TF binding intensity of the first is higher: 132 for the first, 131 for the second.

First: GAAAGAGGCACATGGTGCCTCACAGCCTCCTCCCAG (protein concentration 10 nM)
Second: CCCCTGTGCAACCTTTCATTCCCTAAGCCACTTTTC (protein concentration 10 nM)
The TF binding intensity of the first is lower: 128 for the first, 139 for the second.

molecular target: T1, ETS1; test: ETS1 binding intensity (PBM fluorescence) in presence of RUNX1, normalised to ETS1-only experiment (arbitrary fluorescence units); higher = stronger binding; details: ETS1 concentration 1 nM; RUNX1 concentration 25 nM

Compared with CAGCCCTAGCGAGTTTCCTGCGGGGAAGGGCATTCC, CCGTGTCAGTGAGGATGTGGGCTGCCGGGCTGGGCG is higher in ETS1 binding intensity: 480 for the first, 753 for the second.

For CTTCGCCGCTTCCAGGAAGGGCCACAACGGCCGTCG, the ETS1 binding intensity was 483.
